Laboratory results published in PubChem BioAssay (NCI).
This is part of a sample that, as a whole, favours compounds with a hit. Of some 83,000 tested, about 20% had one in any assay.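 Assay: single dose, 48 h. Readout: percent growth (0 = no net growth; negative = cell death). Active: <10.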 The source made the active and inactive calls.

Key:
Test in all cases: NCI-60 one-dose screen, 48 h (100 = growth as untreated, 0 = no growth, -100 = all killed)
Conditions in all cases: 10 µM unless noted
T-47D breast = tested on: T-47D breast
BT-549 breast = tested on: BT-549 breast
SW-620 colon = tested on: SW-620 colon
MCF7 breast = tested on: MCF7 breast
HCT-116 colon = tested on: HCT-116 colon
HCC-2998 colon = tested on: HCC-2998 colon
KM12 colon = tested on: KM12 colon
MDA-MB-435 melanoma = tested on: MDA-MB-435 melanoma

Measured: growth

COc1ccc(C2C(C#N)=C(N)Oc3c2sc2c(C)cccc32)cc1 (stereo not drawn)
inactive: T-47D breast 46.9% | BT-549 breast 25.1% | SW-620 colon 26% | MCF7 breast 10.8% | HCT-116 colon 13.2% | HCC-2998 colon 11% | KM12 colon 11.7%

Cc1nn(-c2ccccc2)c(-n2ccnc2)c1/C=N/Nc1nc(-c2ccc(Cl)c(Cl)c2)cs1
inactive: T-47D breast 28.7% | BT-549 breast 71.5% | MDA-MB-435 melanoma 66.2% | SW-620 colon 30.6% | MCF7 breast 17.1% | KM12 colon 66.7%
active: HCT-116 colon 0.896%

CCc1cccc2c1S/C(=C/c1ccc(Cl)cc1)C2=O
inactive: T-47D breast 68.2% | BT-549 breast 112% | SW-620 colon 94.5% | MCF7 breast 52.1% | HCT-116 colon 91.8% | HCC-2998 colon 110%

Cc1cccc2c3c(sc12)C(c1ccc(Cl)cc1)C(C#N)=C(/N=C/c1ccc(Cl)cc1)O3 (stereo not drawn)
active: MCF7 breast 9.92%
inactive: T-47D breast 51% | BT-549 breast 22.7% | SW-620 colon 26.1% | HCT-116 colon 13.4% | HCC-2998 colon 16.2%

c1ccc2cc(C[n+]3ccn(CCCCCCn4cc[n+](Cc5ccc6ccccc6c5)c4)c3)ccc2c1
active: BT-549 breast 9.69%
inactive: T-47D breast 38.5% | MDA-MB-435 melanoma 59.2% | SW-620 colon 95.5% | MCF7 breast 49.8% | HCT-116 colon 45.2% | KM12 colon 41.2%

CCCCCCNC(=O)Oc1ccc(/C(=C(\C)c2ccc(Cl)cc2)c2ccc(OCCN(CC)CC)cc2)cc1
inactive: T-47D breast 39.7% | BT-549 breast 82.7% | MDA-MB-435 melanoma 65% | SW-620 colon 18.2% | MCF7 breast 24.6% | HCT-116 colon 29.6% | KM12 colon 44.6%

CCCCn1c(-c2ccc(C(=O)O/N=C(\N)c3ccc(OC)cc3)cc2)nc(-c2ccccc2)c1-c1ccccc1
active: T-47D breast -31.8% | SW-620 colon 5.52% | MCF7 breast -24.7% | HCT-116 colon -33.6% | HCC-2998 colon 1.5% | KM12 colon 9.02%
inactive: BT-549 breast 11.7%

COc1cccc(-c2nc(-c3ccc(NC(=O)OC(C)C)cc3)[nH]c2-c2ccnc(Br)c2)c1
active: T-47D breast 6.55%
inactive: BT-549 breast 48% | SW-620 colon 34.2% | MCF7 breast 10.5% | HCT-116 colon 13.2% | HCC-2998 colon 39.5%

CN1CCN(CC(=O)N2c3cccc4cccc(c34)N(C(=O)CN3CCN(C)CC3)C2c2cn(-c3ccccc3)nc2-c2cccc([N+](=O)[O-])c2)CC1
active: T-47D breast -75.8% | MDA-MB-435 melanoma -42.6% | SW-620 colon -26.4% | MCF7 breast -71.1% | HCT-116 colon -58.2%
inactive: BT-549 breast 71.2% | KM12 colon 26%

S=c1nc(-c2ccccc2)oc(=NC2CCCCC2)n1C1CCCCC1
inactive: T-47D breast 35.4% | BT-549 breast 82.4% | MDA-MB-435 melanoma 67.9% | MCF7 breast 12.7% | HCT-116 colon 18.5% | KM12 colon 10.7%
active: SW-620 colon 5.42%

Cc1ccc(/C=C(\C#N)n2nc3cccc(F)c3n2)cc1
inactive: T-47D breast 74% | BT-549 breast 102% | MDA-MB-435 melanoma 51.1% | SW-620 colon 94.3% | MCF7 breast 54.1% | HCT-116 colon 70.7% | KM12 colon 68.2%

c1ccc2c(c1)Nc1ccncc1S2
inactive: T-47D breast 95.3% | BT-549 breast 75% | MDA-MB-435 melanoma 121% | SW-620 colon 92.5% | MCF7 breast 100% | HCT-116 colon 82% | KM12 colon 103%

CN1CCN(c2ccc(-c3ccc4ncc(C#N)c(Nc5ccc(F)c(Cl)c5)c4c3)cc2)CC1
inactive: T-47D breast 60.7% | BT-549 breast 63.3% | MDA-MB-435 melanoma 21.6% | SW-620 colon 21.5% | MCF7 breast 51.4% | HCT-116 colon 18.2% | KM12 colon 57.2%
